Measurements taken from PubChem BioAssay (Tox21).
Several values for one entry are separate records, joined by “and”; a condition that tells them apart may be missing. Equal values may be shown once. Records with an inconclusive call do not appear. More than one record can exist for a structure, and the calls need not agree. Activity calls are given as the source filed them. Unless noted, calls come from the whole dose curve.

Columns and labels:
[1] = Nuclear factor erythroid 2-related factor 2/antioxidant responsive element (Nrf2/ARE) small molecule agonists: qHTS cell viability counter screen in human keratinocytes (AID 1919968; active = well fitted curve in the direction sought with a large enough effect in the repeat runs; an effect the other way counts as inactive or inconclusive; note: nearly all actives have a fitted effect of over 55% in size)
Summary of the method: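 KeratinoSens cells (HaCaT keratinocytes stably carrying an ARE-luciferase reporter) were seeded at 1,500 cells/well and rested 5 h at 37 C/5% CO2. They were then exposed to compounds in DMSO for 23 h. Viability was read by CellTiter-Fluor fluorescence after 1 h.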

[2] = Nuclear factor erythroid 2-related factor 2/antioxidant responsive element (Nrf2/ARE) small molecule agonists: luciferase reporter gene qHTS assay in human keratinocytes (AID 1919969); note: nearly all actives have a fitted effect of over 35% in size; note: potency is the fitted concentration of half-maximal effect
[3] = target: Gonadotropin-releasing hormone receptor (Homo sapiens) (UniProt P30968); test: Human gonadotropin-releasing hormone receptor (GnRHR) small molecule agonists, calcium flux assay in GnRHR-HEK293 cells (AID 1920063); note: nearly all actives have a fitted effect of over 35% in size
Gonadotropin-releasing hormone receptor (Homo sapiens), sequence (P30968 whole entry, looked up): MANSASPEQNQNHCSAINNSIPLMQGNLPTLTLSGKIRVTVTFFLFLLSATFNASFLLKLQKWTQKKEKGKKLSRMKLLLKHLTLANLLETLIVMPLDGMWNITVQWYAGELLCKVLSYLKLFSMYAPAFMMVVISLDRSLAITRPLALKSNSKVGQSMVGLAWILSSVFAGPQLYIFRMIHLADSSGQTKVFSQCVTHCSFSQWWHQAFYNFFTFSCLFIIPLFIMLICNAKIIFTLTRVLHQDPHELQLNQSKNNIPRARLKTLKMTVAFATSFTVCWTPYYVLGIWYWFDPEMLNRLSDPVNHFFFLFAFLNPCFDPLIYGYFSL
Summary of the method: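 HEK293 cells stably expressing human GnRHR were plated 18 h at 37 °C, loaded with calcium dye 1 h at 37 °C, then given compound in agonist mode; fluorescence (Ex/Em 480/540) read kinetically for 3 min at 1 s intervals.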

[4] = target: KiSS-1 receptor (Homo sapiens) (UniProt Q969F8); test: Human kisspeptin (KISS1R) small molecule agonists, calcium flux assay in KISS1R-HEK293 cells (AID 1920064; active = well fitted curve in the direction sought with a large enough effect in the repeat runs; an effect the other way counts as inactive or inconclusive)
KiSS-1 receptor (Homo sapiens), sequence (Q969F8 whole entry, looked up): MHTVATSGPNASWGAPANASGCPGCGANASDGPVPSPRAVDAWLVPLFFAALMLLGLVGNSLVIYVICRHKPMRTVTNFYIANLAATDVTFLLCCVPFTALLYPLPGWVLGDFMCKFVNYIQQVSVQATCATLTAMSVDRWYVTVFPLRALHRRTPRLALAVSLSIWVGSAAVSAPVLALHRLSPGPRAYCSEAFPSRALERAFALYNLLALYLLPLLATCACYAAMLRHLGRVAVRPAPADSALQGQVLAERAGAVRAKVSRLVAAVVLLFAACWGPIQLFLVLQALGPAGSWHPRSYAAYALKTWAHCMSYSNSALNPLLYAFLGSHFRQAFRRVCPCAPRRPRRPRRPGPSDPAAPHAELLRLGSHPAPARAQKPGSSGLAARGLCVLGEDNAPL
Summary of the method: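 HEK293 cells stably expressing human KISS1R were plated 18 h at 37 °C, loaded with calcium dye for 1 h at 37 °C, then given compound by pin tool. Fluorescence (Ex/Em 480/540) was read kinetically for 3 min.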

[5] = G protein-coupled receptor (GPCR) small molecule agonists, calcium flux assay: HEK293 wild type cell line counter screen (AID 1920065)
Summary of the method: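 Cells were plated and cultured 18 h at 37 C/5% CO2, then loaded with calcium dye for 1 h at 37 C. Compounds in DMSO were pin-transferred in agonist mode, and fluorescence (Ex/Em 480/540) was read kinetically for 3 min at 1 s intervals.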

[6] = p53 small molecule agonists, cell-based qHTS assay with human liver microsomes (AID 1963577);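 note: p53 response element beta-lactamase reporter cells with liver microsomes plus NADPH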
Summary of the method: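 With metabolic activation: human liver microsomes (0.5 mg/mL final) plus NADPH (0.5 mg/mL final) added alongside compounds to p53RE-bla cells; 16 h 37 C exposure; beta-lactamase read by LiveBLAzer fluorescence.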

[7] = p53 small molecule agonists, cell-based qHTS assay with rat liver microsomes (AID 1963578)
Summary of the method: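 Metabolic activation by rat liver microsomes and NADPH, each 0.5 mg/mL final, added right after compounds to p53RE-bla reporter cells (4,000/well, plated 5 h earlier). 16 h at 37 C, then LiveBLAzer substrate for 2 h at room temperature in the dark; fluorescence read-out.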

[8] = p53 small molecule agonists, cell-based qHTS assay with human liver microsomes: qHTS cell viability counter screen (AID 1963579); note: nearly all actives have a fitted effect of over 45% in size
Summary of the method: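 Metabolic activation used human liver microsomes and NADPH, both 0.5 mg/mL final, over 16 hours at 37 C on p53RE-bla cells (4,000/well). Cytotoxicity measured by CellTiter-Glo luminescence, 30 min at room temperature.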

[9] = p53 small molecule agonists, cell-based qHTS assay with rat liver microsomes: qHTS cell viability counter screen (AID 1963580); note: nearly all actives have a fitted effect of over 45% in size
Summary of the method: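 HCT-116 p53RE-bla, 4,000 cells/well, 5 h pre-incubation; cpd + rat liver microsomes 0.5 mg/mL + NADPH 0.5 mg/mL (final); 16 h, 37 C; CellTiter-Glo, 30 min RT; luminescence.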

[10] = p53 small molecule agonists, cell-based qHTS assay: qHTS cell viability counter screen (AID 1963581); note: nearly all actives have a fitted effect of over 45% in size
Summary of the method: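 p53RE-bla HCT-116 cells were exposed to compounds for 16 h at 37 C; after the beta-lactamase FRET read in the same wells, CellTiter-Glo was added and luminescence (intracellular ATP) read after 30 min at room temperature.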

[11] = p53 small molecule agonists, cell-based qHTS assay (AID 1963582; active = well fitted activation curve with a large enough effect in the signal ratio in the repeat runs, not every such curve was filed as active; the % refers to the signal ratio)
Summary of the method: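 p53RE-bla beta-lactamase reporter cells rested 5 h at 37 C/5% CO2, then received compounds in DMSO by pin transfer and were incubated 16 h at 37 C. LiveBLAzer B/G FRET substrate was loaded for 2 h at room temperature before fluorescence reading.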

[12] = target: 5-hydroxytryptamine receptor 2A (Homo sapiens) (UniProt P28223); test: 5-hydroxytryptamine receptor 2A (HTR2A) small molecule antagonists, cell-based qHTS assay (AID 1963586); note: nearly all actives have a fitted effect of over 45% in size; note: potency is the fitted concentration of half-maximal effect
5-hydroxytryptamine receptor 2A (Homo sapiens), sequence (P28223 whole entry, looked up): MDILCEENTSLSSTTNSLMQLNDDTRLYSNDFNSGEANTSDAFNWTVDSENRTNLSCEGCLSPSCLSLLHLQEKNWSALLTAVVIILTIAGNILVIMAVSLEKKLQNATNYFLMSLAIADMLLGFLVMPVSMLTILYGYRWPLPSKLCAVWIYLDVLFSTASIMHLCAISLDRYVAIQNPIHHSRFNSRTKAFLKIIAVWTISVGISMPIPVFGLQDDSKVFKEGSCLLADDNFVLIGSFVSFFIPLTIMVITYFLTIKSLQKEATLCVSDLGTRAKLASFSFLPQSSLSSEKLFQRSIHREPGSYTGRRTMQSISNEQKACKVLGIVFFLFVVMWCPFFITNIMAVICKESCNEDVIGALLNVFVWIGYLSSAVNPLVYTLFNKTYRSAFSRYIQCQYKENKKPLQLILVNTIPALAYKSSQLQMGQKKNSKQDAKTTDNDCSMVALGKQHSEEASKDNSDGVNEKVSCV
Summary of the method: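 Antagonist-mode intracellular calcium assay: DOI (4 nM) added after 5 min compound pre-incubation at room temperature to dye-loaded HTR2A-CHO cells. Fluorescence followed for 3 min, sampled every second.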

[13] = target: 5-hydroxytryptamine receptor 2A (Homo sapiens) (UniProt P28223); test: 5-hydroxytryptamine receptor 2A (HTR2A) small molecule agonists, cell-based qHTS assay (AID 1963587); note: nearly all actives have a fitted effect of over 30% in size
Summary of the method: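 Kinetic calcium-flux fluorescence (2 min, 1 sec intervals) after compound addition in agonist mode. HTR2A-CHO cells were cultured 18 h, then dye-loaded 1 h at 37 C.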

[14] = target: Muscarinic acetylcholine receptor M1 (Homo sapiens) (UniProt P11229); test: Cholinergic receptor muscarinic 1 (CHRM1) small molecule antagonists, cell-based qHTS assay (AID 1963588); note: nearly all actives have a fitted effect of over 40% in size
Muscarinic acetylcholine receptor M1 (Homo sapiens), sequence (P11229 whole entry, looked up): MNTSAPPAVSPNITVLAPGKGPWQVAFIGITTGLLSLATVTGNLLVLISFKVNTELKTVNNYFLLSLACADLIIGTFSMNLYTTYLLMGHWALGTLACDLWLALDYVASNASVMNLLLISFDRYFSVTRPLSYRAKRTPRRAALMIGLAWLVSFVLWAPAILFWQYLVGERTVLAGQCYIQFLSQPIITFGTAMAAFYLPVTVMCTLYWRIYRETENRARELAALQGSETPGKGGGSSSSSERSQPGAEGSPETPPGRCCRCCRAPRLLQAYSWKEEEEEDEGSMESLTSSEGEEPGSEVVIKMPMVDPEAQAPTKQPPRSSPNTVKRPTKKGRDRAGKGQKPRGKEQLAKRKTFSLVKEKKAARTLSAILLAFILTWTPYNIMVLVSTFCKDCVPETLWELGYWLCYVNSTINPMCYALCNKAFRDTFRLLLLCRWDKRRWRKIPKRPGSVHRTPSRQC
Summary of the method: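 CHRM1-CHO calcium-flux assay, antagonist mode. Cells were seeded 18 h, dye-loaded 1 h at 37 C and given compound for 5 min at RT, then acetylcholine was added at 50nM. FDSS fluorescence was read 3 min; 15 concentrations, three runs.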

[15] = cAMP Responsive Elements (CRE) small molecule antagonists, cell-based qHTS assay (AID 1963591; active = well fitted inhibition curve with a large enough effect in the signal ratio in the repeat runs, not every such curve was filed as active; the % refers to the signal ratio)
Summary of the method: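 CRE-bla HEK293T cells were plated 18 h at 37 °C/5% CO2, pinned with compound in DMSO, then stimulated with NKH477 at 0.25 uM final for 3 h. LiveBLAzer B/G FRET substrate was added and plates incubated 2 h at room temperature.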

[16] = target: Beta-2 adrenergic receptor (Homo sapiens) (UniProt P07550); test: Adrenergic beta2 receptor (ADRB2) small molecule antagonists, cell-based qHTS assay (AID 1963592); note: series mostly up to about 92 µM; nearly all actives have a fitted effect of over 50% in size
Beta-2 adrenergic receptor (Homo sapiens), sequence (P07550 whole entry, looked up): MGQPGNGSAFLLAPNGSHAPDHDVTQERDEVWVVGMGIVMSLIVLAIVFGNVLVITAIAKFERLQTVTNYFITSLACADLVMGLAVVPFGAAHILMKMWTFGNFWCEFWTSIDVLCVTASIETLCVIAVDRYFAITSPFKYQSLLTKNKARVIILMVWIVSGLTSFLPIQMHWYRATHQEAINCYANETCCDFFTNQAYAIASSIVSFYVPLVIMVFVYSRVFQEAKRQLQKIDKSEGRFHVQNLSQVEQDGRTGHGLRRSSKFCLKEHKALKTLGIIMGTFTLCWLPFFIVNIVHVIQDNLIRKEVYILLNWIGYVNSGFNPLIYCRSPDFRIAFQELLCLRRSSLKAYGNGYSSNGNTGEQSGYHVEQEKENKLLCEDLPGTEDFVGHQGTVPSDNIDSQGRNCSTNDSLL
Summary of the method: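 Cells (CHO, stable ADRB2 overexpression) incubated 18-20hr at 37C; compounds added from DMSO; agonist mix (1nM isoproterenol, 100uM IBMX, 25uM Ro-20-1724) added; 0.5hr RT; d2-cAMP and anti-cAMP-cryptate added; 1hr RT; 665/615 nm read.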

[17] = target: Beta-2 adrenergic receptor (Homo sapiens) (UniProt P07550); test: Adrenergic beta2 receptor (ADRB2) small molecule agonists, cell-based qHTS assay (AID 1963593);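 note: CHO cells stably overexpressing human ADRB2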
Summary of the method: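 CHO cells stably over-expressing ADRB2 were plated overnight at 37C, then dosed with compounds plus a stimulation mix containing 100uM IBMX and 25uM Ro-20-1724 for 0.5hr at room temperature. cAMP was measured by HTRF competition, 1hr.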

[18] = target: D(2) dopamine receptor (Homo sapiens) (UniProt P14416); test: Dopamine D2 receptor (DRD2) small molecule agonists, cell-based qHTS assay (AID 1963594); note: nearly all actives have a fitted effect of over 35% in size
D(2) dopamine receptor (Homo sapiens), sequence (P14416 whole entry, looked up): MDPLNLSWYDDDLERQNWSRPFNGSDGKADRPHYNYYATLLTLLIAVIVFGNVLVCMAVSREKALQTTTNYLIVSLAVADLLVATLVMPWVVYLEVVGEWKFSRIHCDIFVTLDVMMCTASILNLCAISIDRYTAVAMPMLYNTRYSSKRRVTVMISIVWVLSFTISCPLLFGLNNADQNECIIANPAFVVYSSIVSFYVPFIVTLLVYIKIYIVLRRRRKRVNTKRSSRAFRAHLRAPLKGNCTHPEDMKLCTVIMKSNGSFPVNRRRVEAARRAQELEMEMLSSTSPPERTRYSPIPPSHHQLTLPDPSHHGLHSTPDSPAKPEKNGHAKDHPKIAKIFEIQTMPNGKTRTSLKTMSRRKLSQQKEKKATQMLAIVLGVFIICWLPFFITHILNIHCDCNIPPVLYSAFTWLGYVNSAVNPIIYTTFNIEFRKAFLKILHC
Summary of the method: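 cAMP accumulation in DRD2-HEK293 cells measured by HTRF after 1 h detection; compounds added 10 min before NKH477 (200nM […]) forskolin-analogue stimulation, 30 min at room temperature, with Ro20-1724 present at 0.1 mM final.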

[19] = target: D(2) dopamine receptor (Homo sapiens) (UniProt P14416); test: Dopamine D2 receptor (DRD2) small molecule antagonists, cell-based qHTS assay (AID 1963595; active = well fitted inhibition curve with a large enough effect in the signal ratio in the repeat runs, with a control signal flat; the % refers to the signal ratio)
Summary of the method: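 Antagonism was scored as restored cAMP in HEK293-DRD2 cells. These cells were stimulated with 200 nM NKH477 and 12 nM quinpirole for 30 min at room temperature, in the presence of 0.1 mM Ro20-1724.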

[20] = cAMP Responsive Elements (CRE) small molecule agonists, cell-based qHTS assay (AID 1963590)
Summary of the method: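 CRE-bla HEK 293T cells in DMEM with 10% dialyzed FBS, NEAA, pyruvate and 25 mM HEPES were plated 18 h at 37 C/5% CO2, then exposed to compounds in DMSO for 3 h before LiveBLAzer B/G FRET substrate addition.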

Measured: Potency

CC(C)C1CCC(O)CC1 (stereo not given)
not listed: [20]
inactive: all other assays above

CN(C)c1ccc(Cc2ccc(N(C)C)cc2)cc1
active: [12] 4.23 µM
inactive and 34.4 µM (active): [2]
not listed: [15]
inactive: all other assays above

CCCCCc1cccc(=O)o1
not listed: [14] | [17]
inactive: all other assays above

CC(=N\O)/C(C)=N/O
not listed: [14]
inactive: all other assays above
